Measurements reported in the supplement of paper PMC3334620.
The full ranking holds about 33,000 sequences; the median of “E-score (-0.5 to 0.5)” is about -0.0014, and the highest 2% start at about 0.25. The sample holds the highest values, similar sequences and a random draw of the others, so the mix is not that of the screen.

target: T1, Cad1 (UniProt P24813); test: PBM E-score (8-mer binding enrichment) (E-score (-0.5 to 0.5)); higher = stronger / more preferred TF binding; conditions: protein concentration: 100 nM; construct: GST-full length
T1 sequence: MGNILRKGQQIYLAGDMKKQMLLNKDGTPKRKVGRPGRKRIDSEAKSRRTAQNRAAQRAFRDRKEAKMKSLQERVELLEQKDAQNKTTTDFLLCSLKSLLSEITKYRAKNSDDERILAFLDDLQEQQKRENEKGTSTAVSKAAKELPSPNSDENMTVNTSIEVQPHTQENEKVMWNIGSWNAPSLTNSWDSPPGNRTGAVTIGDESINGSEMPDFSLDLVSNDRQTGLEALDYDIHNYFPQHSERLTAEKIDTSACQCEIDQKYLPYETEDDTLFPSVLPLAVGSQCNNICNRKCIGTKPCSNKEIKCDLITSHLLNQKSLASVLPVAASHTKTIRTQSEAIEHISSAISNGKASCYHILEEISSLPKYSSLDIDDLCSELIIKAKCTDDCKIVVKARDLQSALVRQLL
Method: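 Universal 'all 10-mer' protein binding microarrays (Agilent AMADID 015681) probed with GST-tagged S. cerevisiae TFs (full-length or DBD) made by in vitro transcription/translation (PURExpress), about 100-200 nM. Bound TF was detected with fluorescent anti-GST. Each ungapped 8-mer (which stands for itself and its reverse complement) is scored by the PBM enrichment score (E-score), a modified Wilcoxon-Mann-Whitney statistic from -0.5 to +0.5, computed with the Universal PBM Analysis Suite. Scale: above 0.35 generally sequence-specific binding.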

Sequence | PBM E-score
CAATTTGA | -0.0156
ATAAGAAA | 0.209
ACTTATCT | 0.0827
ATGTAATA | 0.334
ACTACTAA | 0.158
CAATATTA | 0.187
CCCGGGTC | -0.242
GCTGGGCC | -0.297
AATATTAG | 0.213
AAATATGC | 0.069
CATATCGC | 0.0925
ACAAGAAC | 0.251
TAAGCTTA | 0.378
CGTAACTA | -0.001
GCTTAGTA | 0.344
ACGCCCAT | -0.0524
AAACATAT | 0.25
TAAGAACA | 0.275
ACGGAAAC | -0.0435
ACCACACC | -0.169
ACTATTAC | 0.149
AATTACTC | 0.239
AAGCCGGT | -0.024
CTACCTCA | -0.107
AATCCGAC | 0.00376

Sequence | PBM E-score
ACAGAAAA | 0.281
AATTCGGT | 0.266
GCCAGGGA | -0.103
TCAGCACA | 0.172
ATCGGATA | 0.276
CCGCGCCG | 0.174
ATGCTCCG | -0.114
TATTAAGA | 0.0149
CTTGGGGA | 0.0866
AGCCAACT | -0.117
AGTGTTAA | 0.255
GCCTTATA | -0.0929
GTTACTCA | 0.182
AATCAGCC | 0.0909
CTTTAGTA | 0.174
CAACATGA | 0.144
ATGTAAGG | 0.0288
GGAGCGTA | 0.0102
CGTGATTA | 0.303
AATATCGT | 0.272
CTGTCACA | 0.0656
AAAATTAC | 0.072
ACGCGTCA | 0.198
GATTAATA | 0.354
ATTTTTAG | 0.0211

Sequence | PBM E-score
TTAACTAA | 0.291
GTTTGTAA | 0.137
AGGTAAAG | 0.267
AATGTAAC | 0.0359
ACGCGCGG | 0.136
GGAACCGA | 0.0676
GATGGGTA | 0.0269
ATTATTTC | 0.2
ATTCCGGG | 0.122
ATATTTAA | 0.272
ACGTGGAG | -0.0145
ATTTGGAG | -0.204
AAGTCCTC | -0.0441
AGCAATCA | 0.216
CCTTGGGA | -0.00782
CCGCTGTC | 0.00182
CATATTAA | 0.272
ATTTTATA | 0.221
ACAATAGT | 0.109
CACGAGCC | -0.209
GGTTGGTA | 0.101
AGATCCTG | -0.0555
CGTGATTC | -0.021
AGCATCCA | -0.168
GCTGAGCC | -0.119

Sequence | PBM E-score
ATCAATTA | 0.255
ATAATTAT | 0.377
CAACAGGA | -0.182
AACGGAAA | 0.219
CATAATTC | 0.0611
GGTGCTGA | -0.0741
GAAATCGA | 0.0829
GCAGCGGA | -0.0753
GTATCAAC | -0.0681
GCCGGGAC | -0.0972
ACTCATTA | 0.109
GAATGATA | 0.223
ACGCACTG | -0.0467
AGTGGCGG | -0.014
CTGGCCAG | -0.159
ATTACATC | 0.209
ACGTAATC | 0.286
ACGGCGCC | 0.139
CGACGTTA | 0.276
TATAGTAA | 0.294
CTTATTTA | -0.00667
GCTATCGA | -0.0158
CCCTAGGC | -0.079
ATAATGAA | 0.166
AATTCGGG | 0.0637

Sequence | PBM E-score
CGCGCAAC | 0.2
AGAGCCGG | -0.167
AGATCACA | -0.0498
TCCGGGCA | 0.00134
TATAGGAA | 0.127
GGGGATGA | -0.094
ATCTCGCC | -0.0589
ACTACTGC | -0.0336
ACACAGCA | 0.076
CCATTATC | 0.0253
AGCGCAAA | 0.189
TTCCGGAA | 0.316
AATAATAT | 0.208
CTATAATA | -0.101
CCAGGACA | 0.0769
CTGATTAA | 0.362
GATTGTAC | -0.082
AGTGTAGC | -0.0088
ATATCAGG | 0.00611
CCTGACAA | -0.0066
TAAACCCA | 0.119
AGCGGCTC | -0.0559
GACTGCGC | -0.0924
GACTTATA | 0.214
ATTATAAA | 0.276

Sequence | PBM E-score
ATTAATAG | 0.275
AATCAACA | 0.275
ATATCGCA | -0.0511
AACACGAT | 0.123
CCGTCGAC | -0.0671
GACATTAA | 0.124
TCCGCGAA | 0.202
CTAATCGA | 0.315
CTCATGAC | -0.0193
TATCTTCA | -0.0564
CCAAATGC | -0.0453
CGACAGCA | 0.0252
CGTAACAC | 0.124
GTTTATTA | 0.293
ATTGCGCG | 0.307
GTTTGTCA | 0.317
GACGGAGA | 0.038
CTATTACA | 0.123
AATATCGA | 0.242
CCCAAGAG | -0.132
CCGCGCTA | 0.263
TCCTCCCA | -0.144
CGTTAGTC | 0.042
AATAATAC | 0.205
GGCTGTAC | -0.0764

Sequence | PBM E-score
ATTGTCAC | 0.0726
AATGGTGC | -0.131
GAACAAAC | 0.0779
CCATCCAG | -0.0345
ATAGGTGA | -0.0537
GCGGTAGA | -0.0737
CTCACTGA | -0.0364
AGCCCGAC | -0.149
CTTTGTTA | 0.222
CAACTTAA | 0.0842
ATTATTTG | 0.175
TAACTCGA | 0.275
CTGCTGAC | 0.275
ACTATTGG | 0.025
CCGCGCGC | 0.144
ACGCTTTA | 0.0919
ATAGGCGC | 0.0733
CACGCACG | -0.131
AACTAATG | 0.283
AGTACACA | 0.0961
AGGTACCC | -0.138
CCTTATTA | 0.211
